Pf growth 96h: Primary qHTS for delayed death inhibitors of the malarial parasite plastid, 96 hour incubation. 320,000 tested, 6.9% active. P. falciparum luciferase reporter growth, 96 h. Potency, µM (highest dose often 28.7 µM), for inactives: top-dose activity change, negative = inhibition, usual class: inhibitors; note: potency is the fitted concentration of half-maximal effect; % is set by controls: 0 for no effect and ±100 for the full control effect
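Two parasite generations (96 h, 37 C, 5% CO2) of compound exposure in infected erythrocytes (0.05% parasitemia, 2% hematocrit). Luciferase-reporter P. falciparum; decreased luminescence indicates inhibited growth, aimed at apicoplast-acting delayed death.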
Pf growth 48h: Primary qHTS for delayed death inhibitors of the malarial parasite plastid, 48 hour incubation; 310,000 tested, 5.9% active; P. falciparum luciferase growth in erythrocytes, 48 h; Potency, µM (titrated, usually from 28.7 µM), without a hit: at the top dose activity change, negative = inhibition, actives largely listed as inhibitors; note: potency is the fitted concentration of half-maximal effect; % is set by controls: 0 for no effect and ±100 for the full control effect
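Compounds are pin-transferred into medium, infected erythrocytes (2% hematocrit, 0.1% parasitemia final) are added, and plates sit one parasite generation at 37 C in 5% CO2. Detection reagent is then added and luminescence measured.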
Sm TGR block: qHTS Assay for the Inhibitors of Schistosoma Mansoni Peroxiredoxins. Schistosoma mansoni thioredoxin glutathione reductase (TGR), Q962Y6. purified TGR, DTNB reduction, TNB absorbance 405 nm. Potency, µM (titrated, usually from 114 µM), inactives show at the top dose activity change, negative = inhibition, hits mostly inhibitors. 360,000 tested, 3% active. AID 485364, 2010; note: potency is the fitted concentration of half-maximal effect; % is set by controls: 0 for no effect and ±100 for the full control effect; nearly all actives have a fitted effect of over 60% in size
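TGR 20 nM + NADPH 100 uM (dispensed conc.), cpd preinc 15 min RT; start with NADPH (500 uM addition) then DTNB (15 mM addition). Kinetic TNB absorbance, 405 nm filter. Four-parameter Hill fit across titration.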
NS1 inh: qHTS Assay for Inhibitors of Influenza NS1 Protein Function. 270,000 tested, 0.4% active. Potency, µM (top dose mostly 46.1 µM), for inactives: at the top dose activity, positive = more growth. AID 2326, 2010; calls by dose curve; note: potency is the fitted concentration of half-maximal effect; actives are rising curves; nearly all actives have a fitted effect of over 50% in size
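In this qHTS, NS1 from influenza A is expressed in budding yeast, where it slows growth. Cells are switched from glucose to 2% galactose medium (pH 6.0, -URA), treated with compound, and growth recovery is read at OD600.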
Shiga toxin inh: A qHTS for Small Molecule Inhibitors of Shiga Toxin; Vero cells, Shiga toxin protein synthesis inhibition reporter; inhibition, % at 38.7 µM; 290,000 tested, 9.2% active; in the data active = inhibition mostly above about 28%, no sharp cut-off; inactive = mostly below about 43%; note: 0% is about no effect
CHX counter: Cycloheximide Counterscreen for Small Molecule Inhibitors of Shiga Toxin; cell reporter, cycloheximide protein synthesis inhibition counterscreen; 300,000 tested, 12% active; max response, %; in the data active = max response mostly above about 13%, no sharp cut-off; inactive = mostly below about 14%; note: read at 38.3 µM for the half of the compounds with a filed dose; 0% is about no effect
Active calls of the source: *; i = inactive; ? = inconclusive; . = no result shown; + = active, no number; [ ] = another dose, or the depositor's remark. A selection: hits, their analogues and other compounds. The true share with any hit is near 21%. Unless noted, calls come from the whole dose curve; as a rule, active = well fitted curve in the direction sought with a large enough effect; inconclusive = small, poorly fitted or top-dose-only effect, or another doubt; inactive = no such curve, though single readings can be large; an effect the other way counts as inactive or inconclusive.

SMILES	Pf growth 96h	Pf growth 48h	Sm TGR block	NS1 inh	Shiga toxin inh	CHX counter
CCC(=O)Oc1ccc(-c2nc(-c3cccnc3)no2)cc1	212%	146%	1%	-53%	32*	22*
COCc1ccc(C(=O)N(C)CC2CCCN(CCc3ccc(OC)cc3)C2)o1 (stereo not given)	?	5%	-11%	-7%	77*	34*
O=C(NCc1ccccn1)c1cc(S(=O)(=O)N2CCCCC2)ccc1Cl	-11%	-3%	1%	.	.	.
Cc1cccc(N=C2NN=C(c3c(C)[nH]c4ccccc34)CS2)c1	1.5µM*	2.6µM*	-3%	25%	13	6
CCCOc1cccc(NC(=O)c2c(-c3ccccc3)noc2C)c1	-3%	14%	-2%	-35%	8	-1
COc1cccc(C(=O)Nc2cccc(SC)c2)c1	254%	166%	3%	-78%	63*	19*
Cn1c(C(=O)Nc2ccc(Cl)cc2)cc2cc(Cl)ccc21	?	3%	-32%	6%	-5	-4
CS(=O)(=O)c1cccc(C(=O)Nc2ccc3c(c2)OCCCO3)c1	94%	118%	-13%	5%	59*	35*
O=C(NCCn1cc(SCc2ccc(Cl)cc2)c2ccccc21)c1cccs1	.	.	4%	.	.	.
COc1ccc(NC(=O)CN(C)C(=O)c2ccccc2Sc2ncnc3sc(C)c(C)c23)cc1	?	?	2%	.	.	.
COc1ccccc1CNc1ccc(-c2nc(-c3cccnc3)no2)cc1[N+](=O)[O-]	.	.	0%	.	.	.
C/C=C\C=C/C(=O)Nc1cccc(C2=NOC3(C2)C[C@@H](C(N)=O)N(C(=O)COc2ccc(Cl)cc2)C3)c1 (stereo not given in full)	?	?	3.2µM*	3%	-3	2
COCCN(C(=O)CNC(=O)c1ccco1)C(C(=O)NC1CCCC1)c1ccccc1F (stereo not given)	11%	24%	3%	7%	0	-6
Cc1cc(NCc2ccccn2)n2ncc(-c3ccccc3)c2n1	-69%	193%	14%	-12%	70*	44*
CN1CCC(N(C)C(=O)/C(C#N)=C/c2ccccc2)CC1	1%	1%	-14%	4%	-1	-7
COc1ccc(OC)c(C2=NOC(C(=O)NCc3ccco3)C2)c1 (stereo not given)	-21%	.	35µM*	-1%	6	-2
CCOc1ccccc1NC(=O)Cn1nc2c3cc(F)ccc3n(Cc3cccc(C)c3)cc-2c1=O	.	.	25%	.	.	.
CCN(Cc1ccccc1)C(=O)c1ccc(CS(=O)c2ccccc2C)o1 (stereo not given)	-1%	-22%	14µM*	4%	-7	-3
CC1(C(=O)OCC(=O)NC(=O)NCc2ccccc2)CC1(Cl)Cl (stereo not given)	19%	-10%	-9%	.	-2	11
COc1cc(C(=O)Nc2c(C)cc(C)cc2C)c([N+](=O)[O-])cc1OC	67%	?	-10%	10%	3	-2
CCCCCO	-13%	36%	0%	.	.	.
O=C(CSCc1ccccc1)N1CCN(c2ccc(F)cc2)CC1	25%	20%	16%	-160%	21	45*
CC(C)c1ccc(-n2nnnc2SCC(=O)NC2CC2)cc1	?	?	2%	.	.	.
CCOC(=O)Cn1nc(C)n(-c2ccc(C(C)(C)C)cc2)c1=O	34%	-3%	5%	1%	-18	-3
CN(C1CCCCC1)S(=O)(=O)c1ccc2c(c1)c(=O)c(C(=O)NCCCN1CCCC1)cn2C	13µM*	.	1%	-1%	-3	-7
SMILES	Pf growth 96h	Pf growth 48h	Sm TGR block	NS1 inh	Shiga toxin inh	CHX counter
CCCCNC(=O)C1CC(c2cccc([N+](=O)[O-])c2)=NO1 (stereo not given)	19%	54%	2%	5%	83*	25*
COc1ccc(NC(=O)Nc2ccc(OC)cc2)cc1	79%	.	1%	-1%	67*	22*
CC(C)c1ccc(C2c3c(-c4ccccc4O)n[nH]c3C(=O)N2Cc2ccncc2)cc1 (stereo not given)	.	.	3%	.	.	.
CCCc1ccc2oc(C(=O)N3CCC(COC)C3)c(C)c2c1 (stereo not given)	?	78%	1%	-34%	.	33*
Cc1ccc(CN(Cc2cccn2-c2nnc(N3CCCC3=O)s2)C(=O)Nc2ccc(F)cc2)cc1	.	.	10%	.	.	.
COC(=O)Cn1cnc2c(cnn2-c2ccc(C)cc2)c1=O	12%	0%[0.00184 µM]	0%	3%	69*	48*
COc1cccc(Nc2ccccc2C(=O)O)c1	?	21%	.	-43%	20	13
Nc1nc(-c2ccccc2)nc2sc3c(c12)CCCC3	-1%	153%	0%	-5%	124*	53*
O=C(Nc1ccncc1)c1cc(-c2ccccn2)nc2ccccc12	?	-12%	-1%	.	-9	1
O=c1[nH]c(/C(Cl)=C/c2cc(Cl)ccc2O)nc2cc(Cl)ccc12	9.3µM*	-23%	0%	-9%	-5	-1
Cc1nc(-c2ccc(NC(=O)CC(C)C)cc2)cs1	63%	152%	4%	-3%	+	38*
CCc1ccc(CNC(=O)C2CCCN(c3nnc(C)c4c(C)n(-c5ccc(OC)cc5)nc34)C2)cc1 (stereo not given)	.	.	-3%	.	.	.
O=C(N/N=C/c1ccoc1)c1ccccc1	?	0%	-4%	12%	61*	37*
Cc1ccc(S(=O)(=O)NCCn2nc(C)cc2C)cc1	0%	-2%	1%	14%	-10	-3
COc1ccccc1NC(=O)C(=O)NCC(c1cccnc1)N1CCc2ccccc2C1 (stereo not given)	.	.	0%	.	.	.
Cc1ccc(C2(c3noc(CN(C)Cc4cnn(C)c4)n3)CCCC2)cc1	12µM*	11%	0%	5%	2	-1
COc1ccc(Cc2n[nH]c(=S)n2C)cc1Br	1%	25%	32µM*	3%	17	9
O=C(Nc1ccc(Nc2ccccc2)cc1)c1ccccc1F	i	57%	-20%	-32%	74*	33*
CCOC(=O)c1sc(NC(=O)Cc2ccccc2OC)nc1C	1%	0%	-2%	0%	-4	4
O=C(O)c1cccc(-c2ccc(/C=N/Nc3nn[nH]n3)o2)c1	35%	41%	2%	.	10	10
CCOC(=O)c1c(-c2ccc(F)cc2)csc1NC(=O)C1CCCO1 (stereo not given)	-3%	-7%	-26%	-2%	-6	-3

Bioassay records as filed in PubChem BioAssay.
